Screening results: PubChem BioAssay, several laboratories
Efflux pump inh: antifungal efflux pump inhibition, Nile Red retention; S. cerevisiae Candida pump triplex; inhibition, % at 10 µM; 330,000 tested, 0.44% active; AID 485275;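 active = plate passing quality check with inhibition over a set limit, or well fluorescence over plate mean plus 4 SD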;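 note: Nile Red retained in pooled yeast measured as flow cytometry median fluorescence; higher means more Nile Red kept so more efflux inhibition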
AHR activator: activators of human aryl hydrocarbon receptor; activation, % at 5 µM; AHR-responsive luciferase reporter cells, luminescence; P35869; 320,000 tested, 2.5% active; in the data active = activation above about 47%
ALR inh: inhibitors of human sulfhydryl oxidase ALR | P55789 | purified ALR, DTT oxidation, H2O2 HRP-luminol luminescence | inhibition, % (test concentration not listed) | 290,000 tested, 3.8% active | AID 485317;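 active = mean replicate inhibition above about 79%, with every replicate also reaching it, limit read from the data; inconclusive = only one of the two criteria met; inactive = mean below limit and not every replicate reaching it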
Target sequence (P55789 whole entry, looked up): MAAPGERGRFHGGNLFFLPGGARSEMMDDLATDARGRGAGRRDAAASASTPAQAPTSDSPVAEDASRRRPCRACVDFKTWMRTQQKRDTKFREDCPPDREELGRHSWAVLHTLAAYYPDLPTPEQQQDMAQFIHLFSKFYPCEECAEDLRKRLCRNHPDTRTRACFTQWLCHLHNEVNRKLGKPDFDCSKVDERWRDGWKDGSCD
VLA-4 inh: inhibition in a human VLA-4 binding assay; P13612; VLA-4 expressing cells, ligand binding flow cytometry; 330,000 tested, 0.2% active; inhibition, % (about 7 µM as worked out from the volumes in the protocol); in the data active = inhibition above about 50%
Mot1-301 SUMO: blocks SUMOylation pathway, rescuing yeast Mot1-301 growth; S. cerevisiae Mot1-301 growth rescue, ATP luminescence, 38.5C; percent above DMSO median, 100 means doubled; growth rescue, % at 18.8 µM; 320,000 tested, 1% active; AID 2716;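 active = every valid replicate shows activation above 250% relative to neutral control wells; inactive = the rest, any valid replicate at or below 250%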
A1 inh: inhibitors of the anti-apoptotic protein A1, read as caspase activation; MEF A1-2A-BIM cells, Caspase-Glo 3/7 luminescence, 3 h; percent of clofoctol response, vehicle zero; caspase activation, % (test concentration not listed); 330,000 tested, 0.066% active;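 active = over half of replicate activation scores above 10%, or exactly half above 10 with the replicate mean above 10; inconclusive = replicate mean below 10 yet half the replicates above 10; inactive = over half of replicates below 10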
Each line names hits and unclear results; the compound was inactive in the other large screens. The list is not random: actives were taken first. Their share in the collection is about 7.2%.

COc1ccc(C(=O)CSc2nc(C)cc(=O)[nH]2)cc1	ALR inh inconclusive
CCOc1ccc2c(c1)n(CO)c(=S)n2CO	ALR inh 99.8
CC/C(=N\Nc1ccc([N+](=O)[O-])cc1[N+](=O)[O-])c1ccc(O)cc1	none
O=C(CCNS(=O)(=O)c1ccccc1)N1CCN(c2ccccc2)CC1	ALR inh 96
O=C1NN(c2ccccc2)C(=O)/C1=C\c1ccccc1OCC(=O)N1CCOCC1	ALR inh 99
Fc1cc(F)c2nc(Nc3nc4cc5c(cc4s3)OCO5)sc2c1	none (no result: ALR inh)
CC1=C(C(N)=O)S(=O)(=O)c2ccccc21	none
CCOP(=O)(OCC)/C(=C/N1CCCCC1)NC(=O)c1ccccc1	AHR activator 63.9
COc1ccc(OC)c(S(=O)(=O)Nc2cccc3c(O)cccc23)c1	ALR inh 87
COc1ccc2nc(NCCO)[nH]c2c1	none (no result: ALR inh)
CCN(CC(=O)Nc1ccc(NC(C)=O)cc1)C(=O)/C=C/c1ccc2c(c1)OCO2	none
CC(=O)SC(C)CC(=O)NCc1ccccc1 (stereo not given)	none (no result: ALR inh)
CCOC(=O)c1sc2ncnc(N3CCN(C)CC3)c2c1C	none
COc1cccc(CN(C(=O)c2ccccc2Cl)C2CCS(=O)(=O)C2)c1 (stereo not given)	none
COc1ccc(N2CCN(C(=O)Cc3cccs3)CC2)cc1	ALR inh 96.8
CCNC(=S)N/N=C/c1cn(Cc2ccccc2F)c2ccccc12	AHR activator 51
Cc1cc(C)c(C)c(S(=O)(=O)N2C(=S)NC(=O)C2C(C)C)c1C (stereo not given)	ALR inh 96
CC1(c2ccc(O)cc2)NC(=O)N(c2ccccc2)N1 (stereo not given)	ALR inh 97.7
O=C(O)c1cc(N/N=C/c2ccc(-c3ccc(F)cc3)o2)ccc1Cl	ALR inh 98.1
CC(C)c1ccc(NC(=O)CSc2nc(=O)n(CCCN3CCOCC3)c3c2CCCC3)cc1	ALR inh 99.0
Cc1ccc(OCCC(=O)N2CCN(c3ccc(O)cc3)CC2)cc1	ALR inh 100
Oc1ccc(/C=N\Nc2cc(N3CCOCC3)nc(N3CCOCC3)n2)c(O)c1	ALR inh 85.4
CCN1C(=O)/C(=C/N(C)C)c2ccccc21	ALR inh 99
Cc1c([N+](=O)[O-])c(C(=O)Sc2ccc(Br)cc2)nn1C	ALR inh 99
O=C(c1cnn2c(C(F)F)cc(-c3ccccc3)nc12)N1CCc2ccccc2C1	none (no result: Mot1-301 SUMO)
Cc1cccc(N2CCN(C(=O)c3ccc4c(c3)CCN4S(C)(=O)=O)CC2)c1C	none (no result: Mot1-301 SUMO, A1 inh)
CCOc1cc(C(=O)NC)cc(Br)c1OC	none
Fc1cccc(Cl)c1CNc1ccc(N2CCCC2)cc1	ALR inh 99
COc1ccc(CN(C)C(=O)c2cnc(OC)cc2C(F)(F)F)c(OC)c1	none
Cc1cc([N+](=O)[O-])ccc1NC(=O)CSc1nncn1-c1ccccn1	Mot1-301 SUMO 737
COc1ccc(C(=O)COc2nc(C)cc(C)c2C#N)cc1	AHR activator 47
CCOC(=O)N1CCC(NC(=O)c2ccc3snnc3c2)CC1	ALR inh 98
O=[N+]([O-])C(=C1Nc2ccccc2N1)/C(Cl)=C(/Cl)Br	ALR inh 89
Cc1ccc(-c2nc3cc(N)ccc3o2)c(C)c1	ALR inh 98.5
Cc1ccc(N=C(NO)c2nonc2N)c(C)c1	none
Oc1ccc(/C=N/Nc2nc(-c3cccnc3)nc3ccccc23)c(O)c1	none
COc1ccccc1N1CCN(C(=O)CCSCc2ccccc2F)CC1	ALR inh 96
O=C(NCc1cccnc1)C(=O)NCC(c1ccco1)N1CCN(c2ccccc2)CC1 (stereo not given)	ALR inh 98.2
O=C(N/N=C/c1cccc2ccccc12)c1cccs1	none (no result: AHR activator)
COc1ccc(CN(C)C(=O)Cc2ccc(OC)c(S(=O)(=O)N3CCOCC3)c2)cc1	none
CC(C)(C)c1ccc(N2C(=O)Cc3c2nc(N)c(C#N)c3N)cc1	AHR activator 75.5 (no result: A1 inh)
Cc1ccc2nc(C)cc(N/N=C/c3cccc(O)c3)c2c1	ALR inh 99
Cc1cc(C)nc(Nc2nc(-c3ccccc3)cs2)n1	AHR activator 75.2 (no result: ALR inh)
Cc1nn(-c2ccccc2)c(Cl)c1/C=N/Nc1nc2ccccc2[nH]1	none
COc1ccccc1NC(=O)c1cnc(Nc2ccccc2OC)c2ccccc12	AHR activator 73
COC(=O)c1[nH]c2ccc(C)cc2c1NC(=O)CN1CCN(c2ccccc2)CC1	none
CC1=C(C)CC(C(=O)NC2CCN(C(C)C)CC2)C(C(=O)O)C1 (stereo not given)	none
CCc1cc(C(=O)c2ccccc2OC)c(N)s1	ALR inh 93
COc1ccccc1-c1nc(-c2ccc(Br)cc2)no1	AHR activator 64.4
CCN=C1S/C(=C\c2ccc(N3CCOCC3)cc2C)C(=O)N1CC	none
C=CCn1c(SCC(=O)NC)nc2sc3c(c2c1=O)CCC3	none
COc1ccc(NC(=O)CSc2nnc(-c3ccccn3)n2Cc2ccco2)cc1OC	ALR inh 97 (no result: Mot1-301 SUMO)
COc1ccccc1C1(O)C(=O)Nc2ccccc21 (stereo not given)	none
CN(C)/C=N/c1c(C#N)cnn1-c1ccccc1	none
CCOC(=O)Cc1cc(=O)n2[nH]c(C)c(-c3ccc(Cl)cc3)c2n1	ALR inh 99
O=C(NCC(c1ccco1)N1CCCCC1)C(c1ccccc1)c1ccccc1 (stereo not given)	ALR inh 94.0
Cc1cc2nc(-c3cccnc3SCC(=O)NC(C)C)[nH]c2cc1C	AHR activator 54
O=C(O)CSCC(=O)Nc1ccc(C2CCCCC2)cc1	ALR inh 98.4
COCCNc1oc(/C=C/c2ccccc2)nc1C#N	none
CCn1nc(C(=O)Nc2nc3ccccc3[nH]2)c2ccccc2c1=O	none (no result: ALR inh)
COc1cc(C(=O)N/N=C/c2ccc(OC(=O)c3ccccc3Cl)c(OC)c2)ccc1O	none (no result: AHR activator)
CCC(C)c1ccccc1NC(=O)c1[nH]c(C)c(C(C)=O)c1C (stereo not given)	none (no result: ALR inh)
COc1ccc(-c2nc(NCCCN(C)C)c3ccccc3n2)cc1	none
Cc1nc(SCC(=O)c2ccc(F)c(F)c2)[nH]c(=O)c1Oc1ccc(Cl)cc1	none
CN(C)c1ccc(/C=C/c2cc[n+]([O-])cc2)cc1	ALR inh 99
O=C(NC(=S)Nc1ccccc1N1CCOCC1)c1ccco1	ALR inh 96
COc1ccccc1C1(CC(=O)N2CCCCC2)CCOC(C(C)C)C1 (stereo not given)	none
